Measurements as given in PubChem BioAssay (NCI).
The panel holds about 79,000 compounds, 15% with a hit somewhere; the sample as a whole holds those more often. Values without a mark were called inactive. Active and inactive are the calls of the source. Rule as the data show it: active = growth inhibition above about 70%; inactive = the rest.

Legend:
[1] = NCI Yeast Anticancer Drug Screen. Data for the rad50 strain (AID 155);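 also: 0% = growth of vehicle-only cultures of the same strain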; conditions: S. cerevisiae rad50 strain growth inhibition, active compounds read high
How it was run: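 Growth of the mutant yeast was measured after compound exposure and referenced to vehicle-treated cultures.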

[2] = NCI Yeast Anticancer Drug Screen. Data for the mec2-1 strain (AID 157); conditions: S. cerevisiae mec2-1 strain, active compounds read high
How it was run: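 Growth inhibition is read against vehicle-treated controls after compound exposure of the mec2-1 yeast strain, which is defective in DNA damage repair or cell cycle control.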

[3] = NCI Yeast Anticancer Drug Screen. Data for the sgs1 mgt1 strain (AID 161);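 also: 0% = growth of cultures given vehicle only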; conditions: S. cerevisiae sgs1 mgt1 strain, active compounds read high
How it was run: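 Percent growth inhibition was derived by comparing compound-exposed mutant yeast with vehicle-exposed cultures. The strain carries alterations in DNA damage repair.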

[4] = NCI Yeast Anticancer Drug Screen. Data for the cln2 rad14 strain (AID 165);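 also: 0% = growth equal to vehicle treated cultures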; conditions: S. cerevisiae cln2 rad14 strain, active compounds read high
How it was run: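 Growth inhibition, relative to vehicle-treated controls, is the read-out. The test organism is a yeast strain with defined genetic alterations, cln2 rad14.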

[5] = NCI Yeast Anticancer Drug Screen. Data for the bub3 strain (AID 167); conditions: S. cerevisiae bub3 mutant strain, active compounds read high
How it was run: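 Whole-cell yeast assay. The mutant strain was incubated with compounds, and growth inhibition was determined by comparison with vehicle-treated cells.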

[6] = NCI Yeast Anticancer Drug Screen. Data for the mlh1 rad18 strain (AID 175); conditions: S. cerevisiae mlh1 rad18 strain growth inhibition, active compounds read high
How it was run: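 Cells of a genetically altered yeast strain, deficient in DNA damage repair, were treated with compound. Their growth was then compared with that of vehicle-treated cultures to give inhibition.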

[7] = at 5.0 µM (retest, dose inferred, filed as 0.5)
[8] = at 50.0 µM (retest, dose inferred, filed as 5.0)

With `O=C(O)/C=C1\c2ccccc2CCC1c1ccc2ccccc2c1` (configuration not stated) the growth inhibition [1, 7] was 64%, the growth inhibition [1, 8] was 93% (active) and the growth inhibition ([1]; at 50.0 µM) was 99.7% (active). The growth inhibition [2, 7] was 27%, the growth inhibition [2, 8] was 85% (active) and the growth inhibition ([2]; at 50.0 µM) was 99.7% (active). For the same compound, the growth inhibition [3, 7] was 43%, the growth inhibition [3, 8] was 91% (active) and the growth inhibition ([3]; at 50.0 µM) was 99.8% (active). For the same compound, the growth inhibition [4, 7] was 41%, the growth inhibition [4, 8] was 82% (active) and the growth inhibition ([4]; at 50.0 µM) was 99.3% (active). The growth inhibition [5, 7] was 47%, the growth inhibition [5, 8] was 85% (active) and the growth inhibition ([5]; at 50.0 µM) was 99.8% (active). The growth inhibition [6, 7] was 54%, the growth inhibition [6, 8] was 93% (active) and the growth inhibition ([6]; at 50.0 µM) was 99.5% (active).

In the case of `Cc1cc(=O)n(-c2ccc(F)cc2)n1C`, the growth inhibition [1, 7] is reported as 1%, the growth inhibition [1, 8] is reported as 0% and the growth inhibition ([1]; at 50.0 µM) is reported as 30.9%. For the same compound, the growth inhibition [2, 7] was -6%, the growth inhibition [2, 8] was 1% and the growth inhibition ([2]; at 50.0 µM) was -5.7%. For the same compound, the growth inhibition [3, 7] was 0%, the growth inhibition [3, 8] was 2% and the growth inhibition ([3]; at 50.0 µM) was 31.7%. For the same compound, the growth inhibition [4, 7] was 3%, the growth inhibition [4, 8] was 15% and the growth inhibition ([4]; at 50.0 µM) was 22.9%. For the same compound, the growth inhibition [5, 7] was 0%, the growth inhibition [5, 8] was -2% and the growth inhibition ([5]; at 50.0 µM) was 25.4%. The growth inhibition [6, 7] was 2%, the growth inhibition [6, 8] was -16% and the growth inhibition ([6]; at 50.0 µM) was -23.6%.

With `Cc1ccc2c(ccc3ccccc32)c1` the growth inhibition [1, 7] was -23%, the growth inhibition [1, 8] was 42% and the growth inhibition ([1]; at 50.0 µM) was 74.3% (active). It also gave a growth inhibition [2, 7] of 1%, a growth inhibition [2, 8] of 10% and a growth inhibition ([2]; at 50.0 µM) of 16.4%. The growth inhibition [3, 7] was -7%, the growth inhibition [3, 8] was 16% and the growth inhibition ([3]; at 50.0 µM) was 57.5%. The growth inhibition [4, 7] was -25%, the growth inhibition [4, 8] was -12% and the growth inhibition ([4]; at 50.0 µM) was 10.2%. The growth inhibition [5, 7] was -15%, the growth inhibition [5, 8] was 38% and the growth inhibition ([5]; at 50.0 µM) was 71% (active). It also gave a growth inhibition [6, 7] of -67%, a growth inhibition [6, 8] of 39% and a growth inhibition ([6]; at 50.0 µM) of 34.6%.

With `COC1/C=C/OC2(C)Oc3c(C)c(O)c4c5c(cc(O)c4c3C2=O)N=C(O5)/C(C)=C\C=C\C(C)C(O)C(C)C(O)C(C)C(OC(C)=O)C1C` (configuration not stated) the growth inhibition [1, 7] was 5%, the growth inhibition [1, 8] was 99% (active) and the growth inhibition ([1]; at 50.0 µM) was 55.2%. The growth inhibition [2, 7] was -71%, the growth inhibition [2, 8] was 99% (active) and the growth inhibition ([2]; at 50.0 µM) was 60%. The growth inhibition [3, 7] was -60%, the growth inhibition [3, 8] was 96% (active) and the growth inhibition ([3]; at 50.0 µM) was 53.6%. For the same compound, the growth inhibition [4, 7] was 28%, the growth inhibition [4, 8] was 99% (active) and the growth inhibition ([4]; at 50.0 µM) was 53.5%. For the same compound, the growth inhibition [5, 7] was 3%, the growth inhibition [5, 8] was 99% (active) and the growth inhibition ([5]; at 50.0 µM) was 48.5%. The growth inhibition [6, 7] was 4%, the growth inhibition [6, 8] was 98% (active) and the growth inhibition ([6]; at 50.0 µM) was 60.6%.

For `CN(C)CC[N+](C)(C)Cc1ccc(C[N+](C)(C)CC[N+](C)(C)Cc2ccc(CCl)cc2)cc1`, the growth inhibition [1, 7] was 0%, the growth inhibition [1, 8] was 0% and the growth inhibition ([1]; at 50.0 µM) was 99% (active). The growth inhibition [2, 7] was -39%, the growth inhibition [2, 8] was -1% and the growth inhibition ([2]; at 50.0 µM) was 98% (active). The growth inhibition [3, 7] was -1%, the growth inhibition [3, 8] was 2% and the growth inhibition ([3]; at 50.0 µM) was 97.9% (active). The growth inhibition [4, 7] was 1%, the growth inhibition [4, 8] was 2% and the growth inhibition ([4]; at 50.0 µM) was 96% (active). For the same compound, the growth inhibition [5, 7] was -6%, the growth inhibition [5, 8] was 2% and the growth inhibition ([5]; at 50.0 µM) was 97.8% (active). The growth inhibition [6, 7] was -1%, the growth inhibition [6, 8] was -1% and the growth inhibition ([6]; at 50.0 µM) was 98.7% (active).

Work on `NC(Cc1ccc(O)cc1O)C(=O)O` (configuration not stated) yielded a growth inhibition [1, 7] of 0%, a growth inhibition [1, 8] of 2% and a growth inhibition ([1]; at 50.0 µM) of 7.7%. The growth inhibition [2, 7] was 0%, the growth inhibition [2, 8] was -1% and the growth inhibition ([2]; at 50.0 µM) was 31%. For the same compound, the growth inhibition [3, 7] was -1%, the growth inhibition [3, 8] was -4% and the growth inhibition ([3]; at 50.0 µM) was -7%. For the same compound, the growth inhibition [4, 7] was 2%, the growth inhibition [4, 8] was -2% and the growth inhibition ([4]; at 50.0 µM) was 74.9% (active). For the same compound, the growth inhibition [5, 7] was 5%, the growth inhibition [5, 8] was -4% and the growth inhibition ([5]; at 50.0 µM) was 3.55%. It also gave a growth inhibition [6, 7] of -1%, a growth inhibition [6, 8] of -1% and a growth inhibition ([6]; at 50.0 µM) of 16.4%.

For `CCCCCCOC(=O)C(N)Cc1ccc(OC)cc1` (configuration not stated), the growth inhibition [1, 7] was 5%, the growth inhibition [1, 8] was 21% and the growth inhibition ([1]; at 50.0 µM) was 39.2%. For the same compound, the growth inhibition [2, 7] was 7%, the growth inhibition [2, 8] was 29% and the growth inhibition ([2]; at 50.0 µM) was 40.5%. For the same compound, the growth inhibition [3, 7] was 6%, the growth inhibition [3, 8] was 42% and the growth inhibition ([3]; at 50.0 µM) was 56.2%. The growth inhibition [4, 7] was 2%, the growth inhibition [4, 8] was 17% and the growth inhibition ([4]; at 50.0 µM) was 32.4%. For the same compound, the growth inhibition [5, 7] was 5%, the growth inhibition [5, 8] was 80% (active) and the growth inhibition ([5]; at 50.0 µM) was 52%. The growth inhibition [6, 7] was -1%, the growth inhibition [6, 8] was 43% and the growth inhibition ([6]; at 50.0 µM) was 48.1%.

With `CC(C)(C)SC(=O)C1(C)OC1c1ccc([N+](=O)[O-])cc1` (configuration not stated) the growth inhibition [1, 7] was -6%, the growth inhibition [1, 8] was 45% and the growth inhibition ([1]; at 50.0 µM) was 53%. It also gave a growth inhibition [2, 7] of -4%, a growth inhibition [2, 8] of -3% and a growth inhibition ([2]; at 50.0 µM) of 67.8%. The growth inhibition [3, 7] was -5%, the growth inhibition [3, 8] was 51% and the growth inhibition ([3]; at 50.0 µM) was 62.3%. For the same compound, the growth inhibition [4, 7] was 5%, the growth inhibition [4, 8] was -2% and the growth inhibition ([4]; at 50.0 µM) was -20.8%. For the same compound, the growth inhibition [5, 7] was 0%, the growth inhibition [5, 8] was 13% and the growth inhibition ([5]; at 50.0 µM) was 29.8%. The growth inhibition [6, 7] was -5%, the growth inhibition [6, 8] was 49% and the growth inhibition ([6]; at 50.0 µM) was 79.8% (active).

`O=C(CNc1ccccc1[N+](=O)[O-])Nn1c(-c2ccccc2)nc2ccccc2c1=O` gave a growth inhibition [1, 7] of 20%, a growth inhibition [1, 8] of 36% and a growth inhibition ([1]; at 50.0 µM) of 59.1%. It also gave a growth inhibition [2, 7] of 2%, a growth inhibition [2, 8] of 33% and a growth inhibition ([2]; at 50.0 µM) of 38.5%. It also gave a growth inhibition [3, 7] of 17%, a growth inhibition [3, 8] of 33% and a growth inhibition ([3]; at 50.0 µM) of 69%. It also gave a growth inhibition [4, 7] of 9%, a growth inhibition [4, 8] of 35% and a growth inhibition ([4]; at 50.0 µM) of 36%. It also gave a growth inhibition [5, 7] of -8%, a growth inhibition [5, 8] of 34% and a growth inhibition ([5]; at 50.0 µM) of 46.7%. For the same compound, the growth inhibition [6, 7] was 10%, the growth inhibition [6, 8] was 48% and the growth inhibition ([6]; at 50.0 µM) was 75.5% (active).
